Test results taken from PubChem BioAssay (NCATS).
Where “and” joins values, the source holds several entries; their conditions need not be identical. Equal entries are not always repeated. Records with an inconclusive call do not appear. A number with no mark means an inactive call. Calls come from the whole dose curve; as a rule, active = well fitted curve in the direction sought with a large enough effect; inconclusive = small, poorly fitted or top-dose-only effect, or another doubt; inactive = no such curve, though single readings can be large or run the other way.

assay: qHTS Assay for Identifying Gametocytocidal Compounds (AID 743244);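 note: actives lower the fluorescent signal which means gametocytes are killed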; conditions: P. falciparum 3D7 stage III-V gametocytes, alamarBlue, 72 h; max response: active compounds read low
Summary of the method: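 3D7 gametocytes, stages III–V, 20,000/well; cpd 72 h, 37 °C/5% CO2; + alamarBlue 24 h; fluor. Ex 525/Em 598.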
% is set by controls: 0 for no effect and ±100 for the full control effect.

Compound | max response
O=C(CCCCCCCCCCCCC1CCCC1)Nc1ccc(S(=O)(=O)c2ccc(NC(=O)CCCCCCCCCCCCC3CCCC3)cc2)cc1 | 1.73%
CC(C)C[C@H](NC(=O)[C@@H](COC(C)(C)C)NC(=O)[C@H](Cc1ccc(O)cc1)NC(=O)[C@H](CO)NC(=O)[C@H](Cc1c[nH]c2ccccc12)NC(=O)[C@H](Cc1cnc[nH]1)NC(=O)[C@@H]1CCC(=O)N1)C(=O)N[C@@H](CCCN=C(N)N)C(=O)N1CCC[C@H]1C(=O)NNC(N)=O | 16.2% and -4.65%
CCCCCCCCCCCCCCCCCC(=O)OCC(C)O (configuration not stated) | 2.45%
O=[N+]([O-])c1c(Cl)cccc1-c1c[nH]cc1Cl | 0.263%
CCN(CC)CCOc1ccc2nc(N(C)C)sc2c1 | -4.7%
CC(C)(C)c1ccc(CN2CCN(C(c3ccccc3)c3ccc(Cl)cc3)CC2)cc1 (configuration not stated) | -2.06%
C=CCN1CCCC1CNC(=O)c1cc(S(N)(=O)=O)cc(OC)c1OC (configuration not stated) | -2.17%
O=C1N=C2SCCN2C(=O)C1Cc1ccc(Cl)cc1 (configuration not stated) | -5.09%
CN(C)CCOc1ccc(/C(=C(/CCCl)c2ccccc2)c2ccccc2)cc1 | 7.93%
CCCCC[C@H](O)/C=C/[C@H]1[C@H](O)CC(=O)[C@@H]1C/C=C\CCCC(=O)O | 5.55%
CO/N=C(\C(=O)N[C@@H]1C(=O)N2C(C(=O)O)=C(C[N+]3(C)CCCC3)CS[C@H]12)c1csc(N)n1 | 15.9%
COC1=C(OC)C(=O)C(C/C=C(\C)CC/C=C(\C)CC/C=C(\C)CC/C=C(\C)CC/C=C(\C)CC/C=C(\C)CC/C=C(\C)CC/C=C(\C)CC/C=C(\C)CCC=C(C)C)=C(C)C1=O | 1.6% and -2.73%
